Source: publication PMC4336329 (PLoS ONE, 2015)
The campaign covered roughly 310,000 compounds. About 14,000 (4.5%) showed an effect of 50% or more. Effects have a minus sign here. The list comes from a sample in which strong results are over-represented; it also holds similar structures and randomly drawn compounds.

Target: human ether-à-go-go-related gene (hERG) potassium channel (human, UniProt Q12809)
Assay: primary screen, population patch clamp on CHO cells stably expressing hERG; higher = less effect of the substance
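Further: peak tail current of the secondary pulse compared with the same well before compound.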

Sequence of human ether-à-go-go-related gene (hERG) potassium channel (Q12809 whole entry, looked up): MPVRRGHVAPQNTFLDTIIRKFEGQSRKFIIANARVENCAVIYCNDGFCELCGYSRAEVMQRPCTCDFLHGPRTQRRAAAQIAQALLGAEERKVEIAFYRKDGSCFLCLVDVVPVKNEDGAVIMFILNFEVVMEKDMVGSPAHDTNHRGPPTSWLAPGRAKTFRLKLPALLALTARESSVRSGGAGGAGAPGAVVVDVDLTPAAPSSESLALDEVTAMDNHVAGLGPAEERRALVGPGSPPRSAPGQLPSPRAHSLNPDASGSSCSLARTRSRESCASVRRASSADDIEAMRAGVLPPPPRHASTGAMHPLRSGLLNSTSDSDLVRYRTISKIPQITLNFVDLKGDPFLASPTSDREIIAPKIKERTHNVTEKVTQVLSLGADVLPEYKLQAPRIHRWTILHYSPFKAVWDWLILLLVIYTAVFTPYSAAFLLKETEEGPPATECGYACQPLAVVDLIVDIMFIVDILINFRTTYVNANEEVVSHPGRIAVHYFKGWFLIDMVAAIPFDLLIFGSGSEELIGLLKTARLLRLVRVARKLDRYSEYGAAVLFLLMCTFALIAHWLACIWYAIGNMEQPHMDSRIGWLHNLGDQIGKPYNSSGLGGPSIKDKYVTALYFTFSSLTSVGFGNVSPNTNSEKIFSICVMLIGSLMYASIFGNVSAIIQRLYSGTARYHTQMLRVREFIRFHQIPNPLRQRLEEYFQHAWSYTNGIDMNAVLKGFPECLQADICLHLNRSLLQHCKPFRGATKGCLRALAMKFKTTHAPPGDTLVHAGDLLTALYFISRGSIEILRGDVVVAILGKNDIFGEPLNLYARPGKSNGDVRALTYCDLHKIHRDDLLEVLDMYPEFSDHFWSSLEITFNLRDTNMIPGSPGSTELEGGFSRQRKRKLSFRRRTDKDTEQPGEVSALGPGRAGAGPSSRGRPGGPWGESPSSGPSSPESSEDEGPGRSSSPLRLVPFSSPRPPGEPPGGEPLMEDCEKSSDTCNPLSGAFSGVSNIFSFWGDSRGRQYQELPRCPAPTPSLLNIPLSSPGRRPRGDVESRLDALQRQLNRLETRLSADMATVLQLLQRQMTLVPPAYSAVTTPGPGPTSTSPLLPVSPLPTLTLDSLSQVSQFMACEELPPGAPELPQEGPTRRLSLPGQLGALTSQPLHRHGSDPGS

Point of comparison: `CCOC(=O)COc1ccc([N+](=O)[O-])cc1`, “hERG current change (%, negative = inhibition) at 10uM” value -5.07%. Against it:
- Cc1ccc(OC(=S)Nc2ccccc2)c(C)c1 — higher, 6.7%
- CCOC(=O)c1c(C)[nH]c(C(=O)COC(=O)CNS(=O)(=O)c2ccc(C)cc2)c1C — higher, 11.8%
- C=CCN(c1nc(C)cc(OC)n1)S(=O)(=O)c1ccccc1 — higher, -2.09%
- Cc1nc2c(sc3nc4c(cc32)COC(C)(C)C4)c(=O)n1Cc1ccccc1 — lower, -10.6%
- COCCN(C(=O)COC(=O)CCc1ccc(OC)cc1)c1c(N)n(Cc2ccccc2)c(=O)[nH]c1=O — higher, 27.6%
- COC(=O)C[C@H]1c2cc(F)ccc2S(=O)(=O)N1c1ccccc1 — higher, 8.82%
- O=C(CSC1=NNC(c2ccccn2)S1)Nc1cccc(Cl)c1 (centres unmarked) — higher, 12.6%
- O=C(Cn1cc2c(n1)CCCC2)NCCCN1CCN(c2ccccc2F)CC1 — lower, -31.1%
- Cc1ccc(C)c(N2CCN(CCCNC(=O)Cn3cc4c(n3)CCCCC4)CC2)c1 — lower, -69.3%
- COCCCNC(=O)Cn1cc2c(n1)CCC(C)C2 (centres unmarked) — higher, 1.99%
- Cc1ccc(C)c(N2CCN(CCCNC(=O)Cn3cc4c(n3)CCC(C)C4)CC2)c1 (centres unmarked) — lower, -63.4%
- CC1CCc2nn(CC(=O)NCCCN3CCCC3=O)cc2C1 (centres unmarked) — higher, 10.2%
- CCCN1CCN(CCCNC(=O)Cn2cc3c(n2)CCCC3)CC1 — lower, -7.41%
- COC(=O)c1ccc(Sc2ccccc2NS(=O)(=O)c2ccc(OC)cc2)nc1 — higher, 9.67%
- CN1CCN(c2ccc(NC(=O)Oc3ccccc3)cc2)CC1 — higher, 17.4%
- CCOc1ccc(C(C)(C)C)cc1S(=O)(=O)Nc1ccncc1 — higher, 17%
- Cn1nnc2cc(C(=O)NCc3ccco3)ccc21 — higher, 1.15%
- Cc1nc(Nc2nc(-c3ccccc3)cc(=O)[nH]2)nc2ccccc12 — higher, -3.73%
- COc1cc(/C=N/NC(=O)C2CCN(CC(O)COCc3ccccc3)CC2)ccc1O (centres unmarked) — lower, -78.1%
- CCOc1ccc(/C=N/NC(=O)C2CC2)cc1OC — higher, 18.3%
- COc1cc(/C=N/NC(=O)C2CCN(CC(O)COCc3ccccc3)CC2)cc(OC)c1OC (centres unmarked) — lower, -71.7%
- COc1cc(/C=N/NC(=O)CCc2ccccc2)ccc1O — higher, -1.02%
- COc1ccc(COCC(O)CN2CCC(C(N)=O)CC2)cc1OC (centres unmarked) — lower, -7.47%
- COc1cc(/C=N/NC(=O)Cc2ccccc2)cc(OC)c1OC — higher, 8.74%
- O=C(CCC(=O)c1ccc(F)cc1)NC1CCCN(Cc2ccccc2F)C1 (centres unmarked) — lower, -19.4%
- CC(=O)Nc1cccc(NC(=O)C(F)(F)F)c1 — higher, 21.2%
- Cc1onc(-c2ccccc2)c1C(=O)OCC(=O)Nc1ccc(C#N)cc1 — lower, -27.7%
- O=C(/C=C/c1ccc(-c2ccccc2[N+](=O)[O-])o1)c1ccccc1 — higher, 18.4%
- CC(=O)c1ccc(OCCOc2ccc([N+](=O)[O-])cc2)cc1 — lower, -57.6%
- CCC(C)NCCCOc1ccc([N+](=O)[O-])cc1.O=C(O)C(=O)O (centres unmarked) — lower, -74.7%
- CC(=O)c1ccc([N+](=O)[O-])cc1 — higher, 15.7%
- CCOC(=O)C(CCCCOc1ccc([N+](=O)[O-])cc1)C(=O)OCC — lower, -54.8%
- CCOC(=O)C(CCCOc1ccccc1)C(=O)OCC — lower, -14.3%
- COc1cc(C)ccc1OCCOCCOc1ccccc1[N+](=O)[O-] — lower, -29.5%
- COc1cc(C)ccc1OCCOCCOc1ccc([N+](=O)[O-])cc1 — lower, -54.8%
- CCCOc1ccc(OCCCCNC(C)CC)cc1.O=C(O)C(=O)O (centres unmarked) — lower, -18.9%
- CC(=O)Nc1ccc(OCCOc2ccc([N+](=O)[O-])cc2)cc1 — higher, 0.991%
- COc1cc(C)ccc1OCCOCCOc1ccc(C)cc1[N+](=O)[O-] — lower, -36.1%
- CCOC(=O)C(CCCOc1ccc(C)cc1)C(=O)OCC — lower, -8.52%
- CCC(C)NCCCCOc1ccc(Br)cc1.O=C(O)C(=O)O (centres unmarked) — lower, -32.6%
- CNC(=O)n1cc(C)c(-c2cccs2)n1 — higher, 5.15%
- Cc1cc2c(cc1S(=O)(=O)N1CCCC1)n(C)c(=O)c(=O)n2C — higher, -4.62%
- COc1ccc(CC(=O)OC(C)C(=O)c2ccc(C)cc2)cc1 (centres unmarked) — higher, 20.4%
- COc1ccc(OC(=O)c2cn(C)nc2C(F)(F)F)cc1 — higher, -1.05%
- Cc1ccc2nc(=O)c(NNc3ccccc3)cnc2c1 — higher, 15.6%
- CCCCN(C(=O)c1cc2c(s1)CCC2)c1c(N)n(CCCC)c(=O)[nH]c1=O — higher, -0.537%
- C1=C(c2c[nH]c3ccccc23)CCNC1 — higher, 7.59%
- CC(C)c1ccc(CNC(=O)C(=O)NCC2CCCO2)cc1 (centres unmarked) — higher, 7.73%
- CCc1ccc(OCCCC(=O)NCc2ccco2)cc1 — higher, 1.95%
- CCOC(=O)C(CCCCCOc1ccc([N+](=O)[O-])cc1)C(=O)OCC — lower, -50.4%
- CCOC(=O)C(CCCCCOc1ccccc1[N+](=O)[O-])C(=O)OCC — lower, -8.54%
- CCn1nc([N+](=O)[O-])c2c(-c3nc4ccccc4o3)c(N)n(CCCOC)c2c1=O — higher, 14.5%
- CCOC(=O)c1noc(C)c1C(=O)Nc1nc(C)cc(C)n1 — higher, 11.5%
- Cc1ccc(F)cc1NC(=O)CSCc1c(C)noc1C — higher, -3.15%
- O=c1[nH]nnc2c1sc1nc(N3CCOCC3)c3c(c12)CCCC3 — lower, -12.4%
- CC(=O)Nc1ccc(S(=O)(=O)NC(CC(=O)N2CCC3(CC2)OCCO3)C(C)C)cc1 (centres unmarked) — higher, 18.9%
- O=C(Nc1cc(S(=O)(=O)N2CCOCC2)ccc1N1CCCCC1)c1cc(-c2ccccn2)nc2ccccc12 — higher, 0.703%
- Cc1ccc(N(CC(O)CN2CCCCC2)S(=O)(=O)c2ccc(C)cc2)cc1 (centres unmarked) — higher, 13.8%
- COc1ccc(N(CC(O)CN2CCCCC2)S(=O)(=O)c2ccc(C)cc2)cc1 (centres unmarked) — lower, -78.6%
- Cc1cc(C)n(CC(O)CN(c2ccccc2)S(=O)(=O)c2ccccc2)n1 (centres unmarked) — higher, 7.17%
- COc1ccc(N(CC(O)Cn2c3ccccc3c3ccccc32)S(=O)(=O)c2ccccc2)cc1 (centres unmarked) — higher, 3.8%
- Cc1ccc(N(CC(O)CN2CCCC2)S(=O)(=O)c2ccc(C)cc2)cc1.Cl (centres unmarked) — lower, -76.4%
- Cc1ccccc1S(=O)(=O)N(CC(O)CN1C(=O)NC(C)(C)C1=O)c1ccccc1 (centres unmarked) — higher, 1.47%
- Cc1ccc(S(=O)(=O)N(CC(O)CN2CCOCC2)c2cc(Cl)ccc2Cl)cc1.Cl (centres unmarked) — lower, -31.9%
- Cc1ccccc1S(=O)(=O)N(CC(O)CN1CCCCC1)c1ccccc1 (centres unmarked) — lower, -71.7%
- Cc1ccc(S(=O)(=O)N(CC(O)CN2CCCC2)c2ccccc2)cc1 (centres unmarked) — lower, -62.2%
- COc1ccc(N(CC(O)CN2CCOCC2)S(=O)(=O)c2ccc(C)cc2)cc1 (centres unmarked) — lower, -45.2%
